Assay [1] is described as follows: NCI Yeast Anticancer Drug Screen. Data for the rad50 strain (AID 155).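 Note: 0% = growth of vehicle-only cultures of the same strain.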 To be noted: S. cerevisiae rad50 strain growth inhibition; at 50.0 µM; stronger effect = higher value. Put shortly:
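Inhibition values express reduced yeast growth in compound-treated cultures relative to vehicle-treated controls.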

The nature of assay [2]: NCI Yeast Anticancer Drug Screen. Data for the mec2-1 strain (AID 157). To be noted: S. cerevisiae mec2-1 strain, at 50.0 µM, stronger effect = higher value. An outline of the steps: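 Cells of the genetically defined mec2-1 yeast strain are incubated with test compound. Inhibition of growth is calculated against vehicle-treated controls.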
Assay [3] is described as follows: NCI Yeast Anticancer Drug Screen. Data for the sgs1 mgt1 strain (AID 161).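 Note: 0% = growth of cultures given vehicle only.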 To be noted: S. cerevisiae sgs1 mgt1 strain, at 50.0 µM, stronger effect = higher value. An outline of the steps:
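Mutant yeast exposed to compound; growth scored against vehicle-only wells.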

Assay [4] can be described thus: NCI Yeast Anticancer Drug Screen. Data for the cln2 rad14 strain (AID 165).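 Note: 0% = growth equal to vehicle treated cultures.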 To be noted: S. cerevisiae cln2 rad14 strain, at 50.0 µM, stronger effect = higher value. Put shortly: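 The screen exposed genetically defined yeast (cln2 rad14) to test compounds and scored growth inhibition relative to vehicle-treated controls.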
A short description of assay [5]: NCI Yeast Anticancer Drug Screen. Data for the bub3 strain (AID 167). To be noted: S. cerevisiae bub3 mutant strain, at 50.0 µM, stronger effect = higher value. Put shortly: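 Steps: expose the mutant yeast strain to compound; grow alongside vehicle-treated cultures; measure growth; express inhibition against the vehicle cultures.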
A short description of assay [6]: NCI Yeast Anticancer Drug Screen. Data for the mlh1 rad18 strain (AID 175). To be noted: S. cerevisiae mlh1 rad18 strain growth inhibition; at 50.0 µM; stronger effect = higher value. Put shortly: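 Compound-treated yeast growth, normalised to vehicle controls. Strain bears defined DNA repair mutations.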

Compounds without any hit were thinned out: in the full panel of roughly 79,000, 15% have a hit. A number with no mark means an inactive call. The source made the active and inactive calls. Cut-off read from the data, not from the text of the source: active = growth inhibition above about 70%; inactive = the rest.

On to `CCOC(=O)c1c[nH]c2ccc(-c3ccccc3)cc2c1=O`, for which the growth inhibition is 4.65% in assay [1]; 39.8% in assay [2]; 4.6% in assay [3]; 20.4% in assay [4]; 40.7% in assay [5]; 24.9% in assay [6].

`O/N=C1/CCCCc2ccccc21`: the growth inhibition in assay [1] is -13.4%; in assay [2] it was 0.95%; in assay [3] it was -21.2%; in assay [4], -29.7%; in assay [5], -14.4%; in assay [6], -15.2%.

With `O=C1OCCCC1(Cc1ccccc1)Cc1ccccc1`, the growth inhibition was 44.6% in assay [1]; -7.7% in assay [2]; 37.4% in assay [3]; -16.1% in assay [4]; 39.6% in assay [5]; 16.5% in assay [6].

With `C(=N\Nc1nc2ccccc2s1)/c1cccs1`, the growth inhibition was 16.9% in assay [1]; 33% in assay [2]; 23.6% in assay [3]; 16.1% in assay [4]; 36.4% in assay [5]; 29.4% in assay [6].

Turning to `COc1cc2c(c(OC)c1OC)-c1ccc(S(=O)(=O)Cc3ccccc3)c(=O)cc1C(NC(C)=O)CC2` (stereo not given), the growth inhibition is 34.5% in assay [1]; 16.2% in assay [2]; 9.8% in assay [3]; -2.3% in assay [4]; 1.25% in assay [5]; 21.8% in assay [6].

As to `C/C(=C1/N=C(c2cc([N+](=O)[O-])ccc2Cl)N(c2ccc(Br)cc2)C1=O)c1cc2ccccc2oc1=O`, the growth inhibition in assay [1] is 35.3%; in assay [2] it was 17.7%; in assay [3], 15.7%; in assay [4] it was 14.1%; in assay [5], 9.35%; in assay [6] it was 19.8%.

For the compound `CC1CCCCN1S(=O)(=O)N(C)C` (stereo not given), the growth inhibition in assay [1] was 8.65%; in assay [2] it was 27.1%; in assay [3] it was -4.95%; in assay [4], -6.1%; in assay [5], 9.55%; in assay [6], 6.15%.

With `CCCCN1C(=O)C(NC(C)=O)C1COC(C)(C)C` (stereo not given), the growth inhibition is -21.9% in assay [1]; -5.2% in assay [2]; -28.4% in assay [3]; -8.65% in assay [4]; -28.1% in assay [5]; -35.5% in assay [6].

With `Cc1ccccc1CN(C)CCCO`, the growth inhibition is 4.1% in assay [1]; -13% in assay [2]; -16.8% in assay [3]; -16.1% in assay [4]; -3.85% in assay [5]; 1.05% in assay [6].

On to `COC(=O)C(/C(=N\O)C(=O)Nc1cccc(Cl)c1C)c1cnc2ccccc2n1` (stereo not given), for which the growth inhibition in assay [1] was 14.5%; in assay [2], -11.1%; in assay [3], 8.75%; in assay [4], 23.5%; in assay [5], -0.2%; in assay [6] it was 12.5%.

As to `Cc1ncc(CO)c(Nc2ccccc2Cl)n1`, the growth inhibition in assay [1] was 2.5%; in assay [2], -2.4%; in assay [3], -6.25%; in assay [4], -16.4%; in assay [5], -11.7%; in assay [6], 14.4%.

With `C1CCC(CN2CCN(CC3CCCCO3)CC2)OC1` (stereo not given), the growth inhibition in assay [1] was -2.4%; in assay [2], -11.5%; in assay [3], -1.05%; in assay [4], -41.8%; in assay [5], 0.25%; in assay [6], 3.05%.

With `CC(=O)c1c(-c2ccc(Cl)cc2)c(-c2ccc(Cl)cc2)nn(CCN)c1=O`, the growth inhibition in assay [1] is 38.1%; in assay [2], 15.2%; in assay [3], 29.2%; in assay [4], 24.6%; in assay [5], 42.7%; in assay [6], 93% (active).

For the compound `CCC1(C)N=C(N)Nc2nc3ccccc3n21` (stereo not given), the growth inhibition in assay [1] was -9.95%; in assay [2], 0.35%; in assay [3] it was -7.65%; in assay [4], -28.6%; in assay [5], 0.4%; in assay [6], -18.2%.

On to `CCOC(=O)c1c(C(=O)OCC)c(C)n(/N=N/n2c(C)c(C(=O)OCC)c(C(=O)OCC)c2C)c1C`, for which the growth inhibition in assay [1] is 29.3%; in assay [2], 9.75%; in assay [3], 23.6%; in assay [4], 26.3%; in assay [5] it was -1.45%; in assay [6], 12.8%.

On to `C=C(C)C1CCC2(CO)C(O)CC3(C)C(CCC4C5(C)CCC(O)C(C)(C)C5CCC43C)C12` (stereo not given), for which the growth inhibition is 14.5% in assay [1]; 7.45% in assay [2]; -8.75% in assay [3]; 2.95% in assay [4]; 15.6% in assay [5]; -6.6% in assay [6].

Consider `O=C(NC(=S)Nc1ccc(Cl)cc1C(=O)c1ccccc1)c1ccc(Cl)cc1Cl`, for which the growth inhibition is -32% in assay [1]; 6.9% in assay [2]; -8.45% in assay [3]; 74.4% (active) in assay [4]; -3.05% in assay [5]; -1.15% in assay [6].

Turning to `CCOC(=O)c1nc2ccc(C(F)(F)F)cc2nc1Nc1ccc(Cl)c(Cl)c1`, the growth inhibition in assay [1] was -22.1%; in assay [2], 4.1%; in assay [3], -13.9%; in assay [4], -19%; in assay [5], -1.35%; in assay [6], 6.15%.

In the case of `CCCC(SCC(=O)O)SCC(=O)O`, the growth inhibition in assay [1] was 14.4%; in assay [2], -6.05%; in assay [3] it was -6.85%; in assay [4] it was -41.8%; in assay [5] it was -4.75%; in assay [6], -17%.

In the case of `COc1ccc(C(O)(c2ccc(OC)cc2)c2ccccc2Cc2ccccc2OC)cc1`, the growth inhibition was -61.6% in assay [1]; 1.65% in assay [2]; -22.3% in assay [3]; -20.6% in assay [4]; 0.65% in assay [5]; -21.4% in assay [6].

The record behind these values is PubChem BioAssay (NCI).
